Consider 40 molecules from PubChem BioAssay AID1224856 (National Center for Advancing Translational Sciences (NCATS), 2016).

Results filed as inconclusive are left out. Values without a mark were called inactive. Calls of active or inactive are those of the source. The call rests on the fitted dose curve; in most records, active means well fitted curve in the direction sought with a large enough effect; inconclusive means small, poorly fitted or top-dose-only effect, or another doubt; inactive means no such curve, though single readings can be large or run the other way.

This assay in a line: Cell viability assay for measurement of the protective activity of small molecules against cell death caused by Zika virus infection in human astrocytes. The following applies: human astrocytes ZIKV-induced death, ATP luminescence, 72 h; series mostly up to 46.1 µM; protection from virus-induced death: at the top concentration. The text has this:
National Center for Advancing Translational Sciences [NCATS] Johns Hopkins University School of Medicine Florida State University Assay Overview: Zika virus infection causes cell death in certain cell types including human neural progenitor cells (hNPCs), astrocytes, and astrocytoma cell line (SNB-19). This cell viability assay measures the ATP content (level) in human astrocytes using a luminescence readout that is proportional to viable cell numbers. Decrease in the luminescence signal after Zika virus infection indicates the cell death caused by Zika virus. Small molecule inhibitors […] the decreased luminescence signal after Zika virus infection, indicating the protective effect of that small molecule on the cell death caused by Zika virus infection. This observed protective effect of small molecules against Zika virus induced cell death may result from inhibition of virus replication or cellular response to the virus infection.
Assay Protocol Summary: The medium for astrocytes contains AM basal medium (ScienCell, Cat.# 1801), AGS (ScienCell, Cat.# 1801), 10% FBS, and 1% Pen/Strep. The ATP content assay kit (PerkinElmer, Cat.# 6016731) was used to determine cell viability. The reagent was reconstituted and prepared as described by the manufacturer. Cells were seeded in 384- or 1536-well assay plates and cultured at 37 C with 5% CO2 for 16 to 20 hours. The typical cell seeding density in the 1536-well plate assay is 350 cells/well in 3 ul medium for astrocytes in the tissue cultured treated/PDL coated plates. Compounds were added to cells and incubated for one hour before addition of ZIKV solution to cells (2 FFU/cell). After incubation at 37 C with 5% CO2 for 72 hours, the reagent mixture of the ATP content assay kit was added to each well, followed by incubation at room temperature for 10 minutes. The luminescence intensity of the assay plates was measured using a ViewLux plate reader (PerkinElmer). […] The percentage inhibitions of the decreased cell viability by small molecule inhibitors were then calculated.
As for `CC(C)Oc1ccc2c(=O)c(-c3ccccc3)coc2c1`, the “protection from virus-induced death” value was -5.36%. Regarding `CCN(CC)c1ccc(C(=C2C=CC(=[N+](CC)CC)C=C2)c2cc(S(=O)(=O)O)ccc2S(=O)(=O)[O-])cc1`, the “protection from virus-induced death” value is -6.8%. As to `COCCn1c2c([n+](Cc3cnccn3)c1C)C(=O)c1ccccc1C2=O`, the “protection from virus-induced death” value was -9.52%.

As for `[O-][n+]1ccccc1SSc1cccc[n+]1[O-]`, the “protection from virus-induced death” value was -9.35% [at 88.3 µM]. Same read-out and setting: next, `O=C1CCC[C@@H]2[C@H]3CCCN4CCC[C@@H](CN12)[C@@H]34`: 3.66%. For the molecule `O=c1c(-c2ccc(O)cc2)coc2cc(OC3O[C@H](CO)[C@H](O)[C@H](O)[C@H]3O)cc(O)c12` (stereo not given in full), the “protection from virus-induced death” value was 4.77%. For `CCCCCCCC/C=C/C(=O)O`, the “protection from virus-induced death” value was -1.29%. `CCCCCCCCCCCC(=O)[O][Sn]([CH2]CCC)([CH2]CCC)[O]C(=O)CCCCCCCCCCC`: the “protection from virus-induced death” value was -3.89%.

On to `CCC(C(=O)O)c1ccc(N2Cc3ccccc3C2=O)cc1` (stereo not given), for which the “protection from virus-induced death” value is -4.84%.

As for `O=C(O)c1cc([N+](=O)[O-])ccc1NCCCc1ccccc1`, the “protection from virus-induced death” value was -1.03%.

On to `CN(C)c1cc(NC(=O)CNC(C)(C)C)c(O)c2c1C[C@@H]1C[C@H]3[C@H](N(C)C)C(=O)C(C(N)=O)=C(O)[C@@]3(O)C(=O)C1=C2O`, for which the “protection from virus-induced death” value was -2.39%. With `O=C(OCc1ccccc1)c1ccc(O)cc1`, the “protection from virus-induced death” value is -3.82%. With `CC(C)[C@H]1C(=O)N[C@H](CO)Cc2c[nH]c3cccc(c23)N1C`, the Potency is 1.09 µM (active). Turning to `O=c1cc(-c2ccccc2)oc2cc(O)cc(O)c12`, the “protection from virus-induced death” value was 0.394%. For the molecule `CCCC(=O)OC[C@@H](OC(=O)CCC)[C@@H](OC(=O)CCC)[C@H](Cn1c2nc(=O)[nH]c(=O)c-2nc2cc(C)c(C)cc21)OC(=O)CCC`, the “protection from virus-induced death” value is 3.06%.

As to `CN1CCN(c2cc3c(nn2)Oc2ccccc2N3C)CC1`, the “protection from virus-induced death” value is 1.46% [at 23.8 µM]. Consider `O=C(O)CCC(=O)c1ccc(-c2ccccc2)cc1`, for which the “protection from virus-induced death” value was -0.858%.

As to `CC(C)c1ccc2oc3nc(N)c(C(=O)O)cc3c(=O)c2c1`, the “protection from virus-induced death” value is -9.76%. For the molecule `O=C(O)c1cccc(-c2noc(-c3ccccc3F)n2)c1`, the “protection from virus-induced death” value is -5.89%. For `O=C(C=CC=Cc1ccc2c(c1)OCO2)N1CCCCC1`, the “protection from virus-induced death” value was -6.68%. Still for that read-out and setting: next, `Cc1c(NC(=O)c2ccc(C(C)(C)C)cc2)cccc1-c1cn(C)c(=O)c(Nc2ccc(C(=O)N3CCOCC3)cc2)n1`: 1.63%; `CC(=NNC(=S)N1CCC1)c1ccccn1`: -5.84%.

Turning to `Cc1ccc(O)c(N=Nc2ccccc2)n1`, the “protection from virus-induced death” value is -7.13%.

Turning to `Cc1ccc2c(n1)Oc1ccc(C(C)C(=O)OCC(=O)N(C)C)cc1C2` (stereo not given), the “protection from virus-induced death” value was -0.871%.

Turning to `CC(O)CN1CCN(CC(=O)[O-])CCN(CC(=O)[O-])CCN(CC(=O)[O-])CC1.[Gd+3]` (stereo not given), the “protection from virus-induced death” value was 7.51%. On to `S=C(SSC(=S)N1CCCCC1)N1CCCCC1`, for which the Potency is 7.74 µM (active). Turning to `O=C(O)c1ccccc1Nc1cccc(C(F)(F)F)c1`, the “protection from virus-induced death” value was -4.67%. In the case of `N#C/C(=C\c1ccc(O)c(O)c1)C(=O)Nc1ccccc1`, the “protection from virus-induced death” value was 8.43%. Consider `C[C@@H]1CCN(C(=O)CC#N)C[C@H]1N(C)c1ncnc2[nH]ccc12`, for which the “protection from virus-induced death” value was -4.55%.

On to `Cc1oncc1C(=O)Nc1ccc(C(F)(F)F)cc1`, for which the “protection from virus-induced death” value was -3.72%. Same read-out and setting: next, `CN(C)CCCSc1ccccc1NC(=O)/C=C/c1ccccc1`: -2.15%; `O=C(Nc1ccc(OC(F)(F)F)cc1)c1sccc1NCc1ccnc2ccccc12`: 20.3%; `O=c1oc2cc(O)ccc2s1`: 6.44%. Same read-out and setting: with `Clc1ccccc1-c1nc(-c2ccncc2)no1` the figure was -2.26%.

For `COc1cc2nc(N3CCN(C(=O)C4CCCO4)CC3)nc(N)c2cc1OC` (stereo not given), the “protection from virus-induced death” value is 3.64%.

On to `N#CC1(c2ccc(NC(=O)c3cccnc3NCc3ccncc3)cc2)CCCC1`, for which the “protection from virus-induced death” value is 5.4%.

For `COc1ccc(C=CC(=O)Nc2ccccc2C(=O)O)cc1OC`, the “protection from virus-induced death” value is -2.38%. With `Oc1ccc(/C=C/c2cc(O)cc(O)c2)cc1`, the “protection from virus-induced death” value was -6.36%. Consider `CO[C@H]1C(=O)[C@]2(C)[C@@H](OC)C[C@H]3OC[C@@]3(OC(C)=O)[C@H]2[C@H](OC(=O)c2ccccc2)[C@]2(O)C[C@H](OC(=O)[C@H](O)[C@@H](NC(=O)OC(C)(C)C)c3ccccc3)C(C)=C1C2(C)C`, for which the “protection from virus-induced death” value is 6.47%.

For the molecule `COc1ccc(/C=C/C(=O)Nc2ccccc2C(=O)O)cc1OC`, the “protection from virus-induced death” value is -3.37%.
